The source of these data is ChEMBL document CHEMBL3988442, “University of Dundee, Small-Polar-MMV Screening Library” (2021).

For assay [1], the target named is T1, Aspartate--tRNA(Asp/Asn) ligase (Mycobacterium tuberculosis (strain ATCC 25618 / H37Rv)) (UniProt P9WFW3). Note: in the data most compounds retested in dose-response had high values.
T1 sequence (whole entry): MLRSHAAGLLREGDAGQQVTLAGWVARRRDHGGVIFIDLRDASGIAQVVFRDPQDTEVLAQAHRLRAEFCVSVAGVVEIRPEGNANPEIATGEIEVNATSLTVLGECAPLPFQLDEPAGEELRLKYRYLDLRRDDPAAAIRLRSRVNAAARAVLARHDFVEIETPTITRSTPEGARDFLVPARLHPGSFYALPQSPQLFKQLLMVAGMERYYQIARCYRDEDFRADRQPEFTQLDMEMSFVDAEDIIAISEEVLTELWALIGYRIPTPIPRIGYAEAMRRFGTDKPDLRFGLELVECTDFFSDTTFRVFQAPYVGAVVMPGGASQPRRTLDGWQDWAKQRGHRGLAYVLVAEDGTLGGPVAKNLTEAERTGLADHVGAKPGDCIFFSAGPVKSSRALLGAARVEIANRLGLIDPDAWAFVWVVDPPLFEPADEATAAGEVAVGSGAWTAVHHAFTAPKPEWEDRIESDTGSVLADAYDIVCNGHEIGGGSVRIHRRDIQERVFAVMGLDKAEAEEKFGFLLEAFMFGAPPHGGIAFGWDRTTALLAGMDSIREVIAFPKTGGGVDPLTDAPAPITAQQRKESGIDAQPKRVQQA
The assay can be described thus: Assay for Asp RNA synthetase-1 from Mycobacterium tuberculosis. Type of assay: functional. On the set-up: scale not given: direction of the effect not stated beside the values. The settings on record: 30 µM.

Assay [2] deals with Shiga toxin 2 (Escherichia coli O157:H7) (UniProt P09385+P09386). The assay can be described thus: E. coli 0.157:H7 Shiga Toxin SOP - stx2 screening assay. The arrangement: scale not given: direction of the effect not stated beside the values. Type of assay: functional. The following applies: 30 µM.

For the compound `Cc1nn(C)c(C)c1C1CCCN1Cc1cccc(C(N)=O)c1` (centres undefined), the Percent Effect is -1.14% in assay [1] and -1.22% in assay [2].

On to `Cc1nc(CN2CCOC(CNc3cccnn3)C2)cs1` (centres undefined), for which the figures for the Percent Effect in assay [1] and in assay [2] were -1.08% and -2.07%, respectively.

For `c1cncc(N2CCOCC3(CCCN(c4nncs4)C3)C2)c1` (centres undefined), the Percent Effect was 2.36% in assay [1] and -5.55% in assay [2].

Consider `CN(C)S(=O)(=O)N1CCC(Oc2ccc(C#N)cc2)CC1`, for which the Percent Effect in assay [1] was 0.641%; in assay [2], -1.14%.

Turning to `CNS(=O)(=O)c1cccc(CNC(=O)c2c(C)nn(C)c2C)c1`, the results for the Percent Effect in assay [1] and in assay [2] were -4.44% and 8.19%, respectively.

For the compound `CCOCC1CN(S(C)(=O)=O)Cc2ncn(CC3CC3)c21` (centres undefined), the figures for the Percent Effect in assay [1] and in assay [2] were -0.663% and -6.21%, respectively.

As to `COc1ccc(CN2CCn3cc(CN4CCCCC4)nc3C2)cc1`, the Percent Effect in assay [1] was 4.3%; in assay [2], -5.01%.

Take `O=C(NCC1CCN(C(=O)c2ccoc2)CC1)c1ccccc1Br`: the Percent Effect is -6.27% in assay [1] and 3.64% in assay [2].

As for `Cc1n[nH]c(C)c1C1COCCN1C(=O)Cc1cccc(F)c1` (centres undefined), the Percent Effect is 3.85% in assay [1] and -14.1% in assay [2].

For the compound `CSc1ncccc1C(=O)NCc1ccc(CS(=O)(=O)NC(C)C)cc1`, the Percent Effect in assay [1] came out at 4%; in assay [2], 6.55%.

As for `O=C(N1CCOCC1)[C@@]12CCO[C@@H]1CCN(Cc1ccccc1F)C2`, the Percent Effect in assay [1] was -6.79%; in assay [2] it was -21.7%.

Turning to `Cc1ccccc1-c1cc(C(=O)N2CCn3c(C)nnc3C2)[nH]n1`, the Percent Effect is -2.28% in assay [1] and -13.5% in assay [2].

For the compound `CSc1ccc(S(=O)(=O)N2CCCCC2CCNC(C)=O)cc1` (centres undefined), the Percent Effect in assay [1] was 7.57%; in assay [2] it was -4.85%.

As to `Cc1ccccc1C(=O)Nc1cnn(CC(=O)NC2CCCC2)c1`, the results for the Percent Effect in assay [1] and in assay [2] were 2.07% and -6.1%, respectively.

Turning to `Cn1cc(Cl)cc1C(=O)N1CCN(Cc2ccsc2)CC1`, the values for the Percent Effect in assay [1] and in assay [2] were -1.54% and 15.6%, respectively.

As for `CN(C)C(=O)CS(=O)(=O)Cc1cc(Cl)c2c(c1)OCO2`, the Percent Effect in assay [1] is 0.927%; in assay [2], 25.6%.

For `CC(=O)N1CCOC(c2cc(N3CC(O)C3)nc(C)n2)C1` (centres undefined), the figures for the Percent Effect in assay [1] and in assay [2] were -3.6% and 6.14%, respectively.
